Reference: PubChem BioAssay (NCI)
Compounds without any hit were thinned out: in the full panel of roughly 83,000, 20% have a hit.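 Cell lines were cultured in 96-well plates, exposed to a single compound concentration, and assessed for percent growth 48 hours later.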 Unmarked numbers belong to inactive results. Calls of active or inactive are those of the source. How the source made its calls: active means growth percent below 10; inactive means the rest.

Columns and labels:
Assay in all cases: NCI-60 one-dose screen, 48 h (100 = growth as untreated, 0 = no growth, -100 = all killed)
Conditions in all cases: 10 µM unless noted
[1] = system: SK-MEL-2 melanoma
[2] = system: EKVX NSCLC
[3] = system: SN12C renal
[4] = system: UO-31 renal
[5] = system: TK-10 renal
[6] = system: ACHN renal
[7] = system: CAKI-1 renal
[8] = system: A498 renal
[9] = system: CCRF-CEM leukemia
[10] = system: MOLT-4 leukemia
[11] = system: SR leukemia
[12] = system: RPMI-8226 leukemia
[13] = system: OVCAR-8 ovarian
[14] = system: OVCAR-5 ovarian
[15] = system: OVCAR-4 ovarian
[16] = system: SK-OV-3 ovarian
[17] = system: IGROV1 ovarian
[18] = system: OVCAR-3 ovarian
[19] = system: HS 578T breast
[20] = system: NCI/ADR-RES ovarian

Row | Compound | growth [1] | growth [2] | growth [3] | growth [4] | growth [5] | growth [6] | growth [7] | growth [8] | growth [9] [%] | growth [10] | growth [11] | growth [12] | growth [13] | growth [14] | growth [15] | growth [16] | growth [17] | growth [18] | growth [19] | growth [20]
1 | CN1CCN(Cc2ccc(NC(=O)c3[nH]ncc3Nc3ncnc4c3CCC4)cc2)CC1 | 13.6% | 26% | 6.07% (active) | 6.53% (active) | 2.4% (active) | -10.8% (active) | 9.41% (active) | -21.7% (active) | 11.1 | -2.96% (active) | -18.6% (active) | -9.23% (active) | 11.9% | -0.195% (active) | 6.83% (active) | 24.5% | 19.2% | -5.87% (active) | 16.1% | 71.7%
2 | CCN(CC)CCCNc1cc(OC)cc2nc3cc(Cl)ccc3nc12 | 3.9% (active) | 0.555% (active) | 13.1% | -86.7% (active) | -15.5% (active) | 3.95% (active) | -78.7% (active) | 14.3% | 19.9 | -26.2% (active) | -34.6% (active) | -14.3% (active) | -8.47% (active) | -39.3% (active) | -11% (active) | 6.29% (active) | -29.9% (active) | -48.9% (active) | 23.3% | -50.2% (active)
3 | CN1CCN(Cc2ccc(NC(=O)c3[nH]ncc3Nc3ccnc4ccsc34)cc2)CC1 | 64.9% | 41.1% | 21.3% | 44.5% | 58.6% | 13.5% | 59.3% | 17% | 11 | 2.39% (active) | -12.5% (active) | 19.2% | 21.5% | 18.1% | 12.5% | 34.7% | 24.2% | 22.6% | 54.6% | 93.5%
4 | CN(C)c1ccc(/C=C\C2=[N+](C)c3ccccc3C2(C)C)cc1 | -3.85% (active) | 8.84% (active) | -1.45% (active) | 55% | 27.8% | 4.49% (active) | 13.4% | 48.2% | 14.6 | 15.7% | 25% | 66.5% | 20.8% | 27.9% | 35.5% | -11.6% (active) | 9.25% (active) | -9.9% (active) | 9.83% (active) | 84.1%
